Measured values published in the supplement of paper PMC6089552.
In all, about 3,200 compounds went through this assay and about 300 (9.4%) showed activity. For the sample, actives were picked, then their nearest neighbours and some compounds at random.

System: A673/TR/shEF
Test: cell viability (LOESS-normalised, relative to median of negative controls) (log2 ratio); higher = more viable cells (less compound effect), active = hit call of the paper (over 3 MAD below the median)
Conditions: treatment time: 72 h
Procedure, shortened: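 A673/TR/shEF Ewing sarcoma cells were plated at 1,500 per well in 384-well plates and cultured with or without doxycycline, added 24 h before compounds, to induce EWS-FLI1 shRNA knockdown. Library compounds at two or more concentrations, alongside DMSO controls, were applied for three days. Cell viability was measured by CellTiter-Glo luminescence on an Envision reader. Readings were LOESS-corrected per plate, divided by the median of negative controls and log2-transformed, and hits were wells lying at least three median absolute deviations from the median of all screened wells.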

[1] = 0.25 µM, library screen: screen2, EWS-FLI1 expression: high (no doxycycline)
[2] = 0.25 µM, library screen: screen2, EWS-FLI1 expression: low (doxycycline-induced shRNA knockdown)
[3] = 2.5 µM, library screen: screen2, EWS-FLI1 expression: high (no doxycycline)
[4] = 2.5 µM, library screen: screen2, EWS-FLI1 expression: low (doxycycline-induced shRNA knockdown)
[5] = 0.25 µM, library screen: screen1, EWS-FLI1 expression: high (no doxycycline)
[6] = 0.25 µM, library screen: screen1, EWS-FLI1 expression: low (doxycycline-induced shRNA knockdown)
[7] = 2.5 µM, library screen: screen1, EWS-FLI1 expression: high (no doxycycline)
[8] = 2.5 µM, library screen: screen1, EWS-FLI1 expression: low (doxycycline-induced shRNA knockdown)
[9] = 0.103 µM, library screen: screen3, EWS-FLI1 expression: high (no doxycycline)
[10] = 0.103 µM, library screen: screen3, EWS-FLI1 expression: low (doxycycline-induced shRNA knockdown)
[11] = 0.308 µM, library screen: screen3, EWS-FLI1 expression: high (no doxycycline)
[12] = 0.308 µM, library screen: screen3, EWS-FLI1 expression: low (doxycycline-induced shRNA knockdown)
[13] = 0.926 µM, library screen: screen3, EWS-FLI1 expression: high (no doxycycline)
[14] = 0.926 µM, library screen: screen3, EWS-FLI1 expression: low (doxycycline-induced shRNA knockdown)
[15] = 2.8 µM, library screen: screen3, EWS-FLI1 expression: high (no doxycycline)
[16] = 2.8 µM, library screen: screen3, EWS-FLI1 expression: low (doxycycline-induced shRNA knockdown)
[17] = 8.3 µM, library screen: screen3, EWS-FLI1 expression: high (no doxycycline)
[18] = 8.3 µM, library screen: screen3, EWS-FLI1 expression: low (doxycycline-induced shRNA knockdown)
[19] = 25 µM, library screen: screen3, EWS-FLI1 expression: high (no doxycycline)
[20] = 25 µM, library screen: screen3, EWS-FLI1 expression: low (doxycycline-induced shRNA knockdown)

Measured: cell viability (log2)

CC1(NCC(O)COc2cccc3[nH]ccc23)CCC(C(C)(C)NC(=O)CBr)CC1 (stereo unspecified)
inactive: [1] 0.126 | [2] 0.0547 | [3] 0.106 | [4] 0.0182

CCOc1c(Br)cc(C=C(C#N)c2nn(-c3ccccc3)c(N)c2C#N)cc1OC
inactive: [5] 0.0856 | [6] 0.124 | [7] 0.0719 | [8] 0.193

CCOC(=O)c1c[nH]c2c(C)cccc2c1=O
inactive: [5] 0.111 | [6] 0.0771 | [7] 0.1 | [8] -0.0609

CC[C@H]1OC(=O)[C@H](C)[C@@H](O[C@H]2C[C@@](C)(OC)[C@@H](O)[C@H](C)O2)[C@H](C)[C@@H](O[C@@H]2O[C@H](C)C[C@H](N(C)C)[C@H]2O)[C@](C)(O)C[C@@H](C)[C@@H]2N[C@@H](COCCOC)OC([C@H]2C)[C@]1(C)O
inactive: [5] 0.163 | [6] 0.065 | [7] 0.143 | [8] 0.0253

COc1cc(O)c2c(=O)c(-c3ccc(O)cc3)coc2c1
inactive: [5] -0.0342 | [6] 0.0164 | [7] 0.131 | [8] 0.0327

O=C1CCCCC/C=C\CCCCCCCCO1
inactive: [5] -0.00728 | [6] 0.0186 | [7] 0.143 | [8] 0.0924

CCCCCCCCCCCCCCCCCC(=O)NCC(COP(=O)([O-])OCC[N+](C)(C)C)OC (stereo unspecified)
inactive: [1] 0.255 | [2] 0.0758 | [3] 0.173 | [4] 0.0504

Cc1cc(Nc2cc(CN3CCOCC3)c3nc(C)c(Cc4ccc(Cl)cc4F)n3n2)n[nH]1
active: [15] -0.183 | [17] -0.442 | [18] -0.142 | [19] -1.04 | [20] -0.863
inactive: [9] 0.0112 | [10] 0.0393 | [11] -0.00623 | [12] -0.00356 | [13] -0.0578 | [14] 0.0432 | [16] -0.0123

COc1c2ccoc2c(OC)c2oc(=O)ccc12
inactive: [5] 0.157 | [6] -0.0309 | [7] 0.197 | [8] 0.0899

CC1Cc2ccccc2N1C(=S)Nc1ccc2nccnc2c1 (stereo unspecified)
inactive: [5] 0.139 | [6] 0.113 | [7] 0.133 | [8] 0.0139

CC[C@H](C)C(=O)O[C@H]1C[C@@H](C)C=C2C=C[C@H](C)[C@H](CC[C@@H]3C[C@@H](O)CC(=O)O3)[C@H]21
inactive: [5] 0.0174 | [6] -0.0358 | [7] 0.109 | [8] 0.0431

CCC(C)(C)C(=O)O[C@H]1C[C@@H](C)C=C2C=C[C@H](C)[C@H](CC[C@@H]3C[C@@H](O)CC(=O)O3)[C@H]21
active: [19] -1.27 | [20] -1.32
inactive: [9] 0.14 | [10] 0.05 | [5] 0.0551 | [6] -0.0746 | [11] 0.153 | [12] 0.105 | [13] 0.0408 | [14] 0.0447 | [7] 0.0209 | [8] -0.321 | [15] 0.107 | [16] -0.0366 | [17] -0.0829 | [18] -0.13

CC[C@H](C)C(=O)O[C@H]1CCC=C2C=C[C@H](C)[C@H](CC[C@@H]3C[C@@H](O)CC(=O)O3)[C@H]21
inactive: [5] 0.147 | [6] 0.00215 | [1] 0.167 | [2] 0.108 | [7] 0.0603 | [8] -0.0998 | [3] 0.145 | [4] 0.0674
